Bioassay records deposited in PubChem BioAssay by National Center for Advancing Translational Sciences (NCATS).
FMDV antiviral – High Throughput Screening for Foot and Mouth Disease Virus Antivirals | AID 1159524, 2015 | Potency, µM (series often up to 57.9 µM), hits mostly inhibitors | FMDV antiviral cell-based qHTS | hit rate 1.2% among 410,000; calls by dose curve; tested in HEK293T cells; also: read-out not given here; nearly all actives have a fitted effect of over 45% in size
FBPA Giardia inh – qHTS Assay for Inhibitors of Fructose-1,6-bisphosphate Aldolase from Giardia Lamblia. Potency, µM (series often up to 59.6 µM), hits mostly inhibitors. hit rate 0.71% among 290,000. AID 2451, 2010. A8B2U2. purified Giardia FBPA; also: nearly all actives have a fitted effect of over 55% in size
Target sequence (A8B2U2 whole entry, looked up): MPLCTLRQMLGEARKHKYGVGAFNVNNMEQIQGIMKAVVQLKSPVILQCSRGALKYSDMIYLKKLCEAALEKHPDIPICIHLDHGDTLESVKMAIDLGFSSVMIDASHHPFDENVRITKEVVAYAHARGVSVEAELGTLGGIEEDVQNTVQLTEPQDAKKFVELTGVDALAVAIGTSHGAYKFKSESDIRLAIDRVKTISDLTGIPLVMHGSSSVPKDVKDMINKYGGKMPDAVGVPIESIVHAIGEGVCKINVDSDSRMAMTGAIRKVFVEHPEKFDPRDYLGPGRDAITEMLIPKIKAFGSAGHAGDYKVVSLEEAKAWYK
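40 nM FBPA preincubated 10 min at RT with compound (up to 57.5 uM final), then substrate plus GAPDH/TPI/NAD/arsenate coupling and diaphorase/resazurin added. Fluorescence read after 20 min at RT, 525/598 nm.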
Vaccinia mCherry – qHTS for Stage-Specific Inhibitors of Vaccinia Orthopoxvirus: mCherry Reporter Primary qHTS; AID 720579, 2013; Vaccinia virus mCherry reporter infection, fluorescence; Potency, µM (series often up to 36.5 µM), hits mostly inhibitors; hit rate 0.63% among 310,000; calls by dose curve; tested in A549 cells; also: nearly all actives have a fitted effect of over 35% in size
Vaccinia Venus – qHTS for Stage-Specific Inhibitors of Vaccinia Orthopoxvirus: Venus Reporter Primary qHTS | Vaccinia virus Venus reporter expression, fluorescence | Potency, µM (titrated, usually from 36.5 µM), hits mostly inhibitors | hit rate 0.46% among 330,000 | AID 720580, 2013; calls by dose curve; tested in A549 cells; also: nearly all actives have a fitted effect of over 30% in size
HCMV antiviral – qHTS Assay for inhibitors of the human cytomegalovirus (HCMV); activity change, negative = inhibition, % at 57.5 µM; HFF cells, HCMV-luciferase reporter, 72 h; active compounds read low; hit rate 4.5% among 410,000; in the data active = activity change below about -60%; inconclusive = no clear call, values can overlap the other calls; inactive = above about -39%
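Luciferase read-out from HCMV-luciferase-infected HFFs (MOI 1 PFU/cell) 72 h post infection at 37C; compounds added after 16 h cell attachment; activity normalized between buffer-only basal and Salinomycin (10uM) inhibitor controls.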
HCV inh – qHTS Assay for Inhibitors of Hepatitis C Virus (HCV). Huh7.5.1 HCVcc-Cre infection, luciferase reporter, 44 h. Potency, µM (series often up to 41.8 µM), hits mostly inhibitors. hit rate 3.4% among 340,000
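Luciferase read-out (15 sec integration) after a 15 min room-temperature substrate step quantifies HCVcc-Cre infection. Cells, 1,000 per well, had compound added 4 h post-plating, then virus at ~0.5 moi, and were cultured 44 h.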
A number is an active result; n = inactive; u = inconclusive; x = no result shown; + = active, no number; [ ] = remark or other dose. Rows were chosen to be rich in hits. Some 7.5% of all compounds tested hit in one or more screens of this group. Unless noted, calls follow the shape of the dose curve; as a rule, active = well fitted curve in the direction sought with a large enough effect; inconclusive = small, poorly fitted or top-dose-only effect, or another doubt; inactive = no such curve, though single readings can be large; an effect the other way counts as inactive or inconclusive.

SMILES	FMDV antiviral	FBPA Giardia inh	Vaccinia mCherry	Vaccinia Venus	HCMV antiviral	HCV inh
Cc1ccc(C(=O)CN(CCCC(N)=O)C(=O)c2ccncc2)cc1	n	x	n	n	n	n
CC(=O)Oc1ccc(-c2csc(Nc3ccc(Cl)cn3)n2)cc1	n	n	x	x	n	11µM
COc1ccc(NC(=O)c2cc(-c3ccccc3Cl)on2)cc1OC	n	n	n	n	n	n
Cc1cccc(/C=N\NC(=O)c2ccc(Cl)cc2)c1O	n	n	2.51µM	u	-101.2	u
COc1ccc(/C=C2/Sc3ccc(C(=O)NCCN4CCCCCC4)cc3NC2=O)cc1	n	n	x	x	-112	u
NC(=O)c1ccc(NC(=O)COC(=O)c2ccc(Br)o2)cc1	n	x	x	x	n	n
Cn1c(=O)c2c(nc(Br)n2Cc2ccc3ccccc3c2)n(C)c1=O	14µM	n	x	x	n	u
CCOc1ccc2oc(-c3ccccc3)c(C(=O)N(C)C)c2c1	x	n	n	n	-62	u
CCc1ccc(NC(=O)CSc2nc3c([nH]c4ccccc43)c(=O)n2-c2ccc(C)cc2)cc1	n	x	n	n	-96	x
CCOC(=O)c1cccn1C1C(=O)N(C)c2c(F)cccc21 (stereo not given)	x	x	x	x	n	x
CCn1cc(C(=O)O)c(=O)c2cc(F)c(N3CCN(C(=O)Nc4ccccc4)CC3)cc21	n	n	x	x	-84	n
CCOc1ccc(-c2nc(CCl)cs2)cc1	n	n	n[7.34 µM]	n[7.34 µM]	n	n
COc1ccc2c(Cl)c(-c3nnc(SCC(=O)c4ccccc4)n3C)sc2c1	n	n	n	u	n	11µM
Cc1ccc(CNC(=O)c2ccc3nc4[nH]c5ccccc5c4nc3c2)cc1	x	n	x	x	-101.9	n
CCCCOc1ccc(S(=O)(=O)Nc2cc(OC)ccc2OC)cc1	x	n	n	n	u	10µM
N[C@@H](CCCCP(=O)(O)O)C(=O)O	n	n	x	x	x	x
CC(=O)c1cccc(NC(=S)Nc2ccn(Cc3cccc4ccccc34)n2)c1	n	n	n	n	u	11µM
CC(CCc1ccccc1)NC(=O)CSc1n[nH]c(-c2ccc(F)cc2)n1 (stereo not given)	u	x	n	n	-65	x
COc1ccc(OC)c(NS(=O)(=O)c2ccc3[nH]c(=O)[nH]c3c2)c1	n	x	n	n	-102	x
O=C1NC(Cc2ccccc2)c2nc3cc(Cl)ccc3c(=O)n2-c2ncccc21 (stereo not given)	u	x	n	u	-67	x
CCOC(=O)N1CCN(c2nc(-c3cccs3)nc3ccccc23)CC1	n	n	u	n	u	u
N#CC1CC(c2ccccc2)Nc2cc(Cl)ccc2N1 (stereo not given)	n	n	n	u	n	n
Cc1ccc(-c2nn(-c3ccccc3)cc2CN(Cc2ccccc2)C(=O)c2ccco2)o1	28.2µM	n	x	x	-75.6	10µM
C=CCNC(=O)CN(Cc1ccccc1)S(=O)(=O)c1ccccc1	n	n	n	n	n	n
c1cc(-c2cnc3cccnn23)c2cccnc2c1	n	x	n	n	-69	x
SMILES	FMDV antiviral	FBPA Giardia inh	Vaccinia mCherry	Vaccinia Venus	HCMV antiviral	HCV inh
Cc1cc(NCCCn2ccnc2)n2nc(-c3ccc(Cl)cc3)cc2n1	n	n	n	n	n	n
Cc1cc([N+](=O)[O-])nn1CC(=O)c1ccccc1	n	n	x	x	n	n
CCOC(=O)c1c(C)oc2c1c(C(c1ccncc1)N1CCOCC1)c(O)c1ccccc12 (stereo not given)	n	u	x	n	n	12.6µM
Cc1cc(C(C)(C)C)ccc1OCCCCN1CCCC1	n	n	n	n	n	22µM
COc1ccc(C(=O)OCC(=O)NC(=O)NC2CCCC2)cc1OC	n	x	x	x	n	n
NC(=O)COc1ccc(Nc2nnc(-c3ccc(O)cc3)c3ccccc23)cc1	n	n	x	x	n	n
CC(C)CCNC(=O)c1csc2c1CCCCC2	n	n	n	n	n	n
CCn1cc(C(=O)OCC(=O)Nc2cccc(Cl)c2C)c(=O)c2ccc(C)nc21	n	x	n	n	n	x
COc1ccc(CN(C)Cc2cc(=O)oc3cc(C)c(C(C)C)cc23)cc1OC	u	n	n	n	n	u
CCOc1ccc(NC(=O)CSc2nnc(Cn3cnc([N+](=O)[O-])n3)n2CC)cc1	n	n	n	n	-67	n
CC(C)(C)OC(=O)NCCCC[C@H](NC(=O)c1nc[nH]c1C(=O)NCC(=O)OCc1ccccc1)C(=O)OC(C)(C)C	n	n	n	u	-89	n
O=S(=O)(CC(CN1CCOCC1)N1CCOCC1)c1ccccc1 (stereo not given)	n	n	n	n	n	n
O=C(C[N+]1(CC(O)c2ccccc2)CCOCC1)c1ccccc1 (stereo not given)	x	x	n	n	x	x
CCc1cccc(C)c1NC(=O)CN1CCCN(Cc2ccccc2Cl)S1(=O)=O	n	x	n	n	+	x
Cc1cccc(-c2noc(CN(C(=O)c3c(-c4ccccc4Cl)noc3C)C(C)C)n2)c1	n	n	n	n	n	10µM
Cc1cccc(C(=O)Nc2ccc(N3CCN(c4ccc(C(F)(F)F)cn4)CC3)nc2)c1	n	n	n	n	n	n
CCN(CC)CCNc1ccc(CO)c2oc3ccccc3c(=O)c12	n	x	n	u	-89	x
CN(C)S(=O)(=O)c1cccc(COC(=O)c2cc([N+](=O)[O-])ccc2N2CCOCC2)c1	u	x	u	n	n	13µM
Cc1nc([N+](=O)[O-])c(Br)n1CC(=O)c1ccc2ccccc2c1	22.4µM	n	1.12µM	1.58µM	n	10µM
CCN(CC)CCn1c(NCc2ccc(OC)cc2)nc2ccccc21	n	n	x	x	-100	u
CNC(=O)c1cc(Nc2nnc(-c3ccc(O)cc3)c3ccccc23)ccc1OC	n	n	n	n	n	u
COc1ccc(C(=O)NCC(=O)OCC(=O)NC2CCCCCC2)cc1	n	x	n	n	n	n
CCOc1ccc(-c2cc3nc(C4CCN(C(=O)OC(C)(C)C)CC4)c(C(=O)Nc4cccc(Cl)c4C)cn3n2)cc1	n	x	n	n	n	x
CC(=O)NCCC1CCN(C(=O)C2CCC(=O)N(C3CCCC3)C2)CC1 (stereo not given)	n	x	x	x	u	n
CC(=O)Nc1sc2c(c1C(c1ccc(Cl)cc1)N1CCOCC1)CCCC2 (stereo not given)	u	n	n	n	-94.3	n
CCOC(=O)c1ccc(NC(=O)NCc2ccccc2OC)cc1	n	n	n	n	n	11µM
Cc1ccc2c(c1)c(=O)c1ccccc1n2CCCC(=O)Nc1ccc(F)cc1F	n	x	n	n	n	x
CC1(C)CC2(C)OC2C2(C1)N=NC(=Nc1ccccc1)O2 (stereo not given)	n	x	u	u	x	x
